Assay results taken from PubChem BioAssay AID1159580 (chemical genetic matrix, 2015).
“And” between values parts separate entries of the source, which are not always exact repeats. Identical values can stand only once. Hit rate of the full screen: of about 5,500 compounds, about 2,000 (36%) were called active. Not shown: some 18% with an inconclusive outcome. This is one part of the list. Values without a mark were called inactive. Rule as the data show it: active = normalized growth mostly below about 0.91 (no sharp cut-off); inconclusive = no clear call, values can overlap the other calls; inactive = mostly above about 0.92.

Assay: chemical genetic growth profiling, strain panel (AID 1159580);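 also: tested at 20 µM; growth read once vehicle control cultures reached saturation at 30 °C; 1 = growth at the plate median or of vehicle wells; lower values mean less growth of the strain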
Settings: S. cerevisiae deletion strains, growth OD

COc1cc(OC)c2c(OC)c(-c3ccc4c(c3)OCO4)c(=O)oc2c1
normalized growth (locus YAL013W, strain DEP1, active compounds read low): 0.982
normalized growth (locus YAL021C, strain ccr4, active compounds read low): 0.968
normalized growth (locus YAL026C, strain drs2, active compounds read low): 0.957
normalized growth (locus YAL030W, strain snc1, active compounds read low): 0.975
normalized growth (locus YBL061C, strain skt5, active compounds read low): 0.955
normalized growth (locus YBR009C, strain hhf1, active compounds read low): 0.934
normalized growth (locus YBR021W, strain FUR4, active compounds read low): 0.975
normalized growth (locus YBR023C, strain chs3, active compounds read low): 0.943
normalized growth (locus YBR171W, strain sec66, active compounds read low): 1
normalized growth (locus YBR229C, strain ROT2, active compounds read low): 0.987
normalized growth (locus YBR231C, strain swc5, active compounds read low): 0.954
normalized growth (locus YBR279W, strain paf1, active compounds read low): 0.969
normalized growth (locus YCL011C, strain gbp2, active compounds read low): 0.966
normalized growth (locus YCL016C, strain dcc1, active compounds read low): 0.969
normalized growth (locus YCL029C, strain bik1, active compounds read low): 0.995
normalized growth (locus YCL061C, strain MRC1, active compounds read low): 0.985
normalized growth (locus YCL069W, strain vba3, active compounds read low): 1.01
normalized growth (locus YCR088W, strain abp1, active compounds read low): 0.988
normalized growth (locus YDL005C, strain med2, active compounds read low): 0.983
normalized growth (locus YDL035C, strain GPR1, active compounds read low): 0.987
normalized growth (locus YDL040C, strain nat1, active compounds read low): 0.971
normalized growth (locus YDL074C, strain BRE1, active compounds read low): 0.93
normalized growth (locus YDL101C, strain DUN1, active compounds read low): 0.982
normalized growth (locus YDL134C, strain PPH21, active compounds read low): 0.986
normalized growth (locus YDL185W, strain tfp1, active compounds read low): 0.996
normalized growth (locus YDL192W, strain arf1, active compounds read low): 0.979
normalized growth (locus YDR001C, strain nth1, active compounds read low): 0.98
normalized growth (locus YDR069C, strain doa4, active compounds read low): 0.982
normalized growth (locus YDR101C, strain arx1, active compounds read low): 0.975
normalized growth (locus YDR137W, strain rgp1, active compounds read low): 0.777 (active)
normalized growth (locus YDR150W, strain NUM1, active compounds read low): 1.01
normalized growth (locus YDR159W, strain sac3, active compounds read low): 0.951
normalized growth (locus YDR162C, strain NBP2, active compounds read low): 0.973
normalized growth (locus YDR195W, strain ref2): 1.05
normalized growth (locus YDR297W, strain sur2, active compounds read low): 0.974
normalized growth (locus YDR318W, strain mcm21, active compounds read low): 0.976
normalized growth (locus YDR334W, strain swr1, active compounds read low): 0.983
normalized growth (locus YDR335W, strain msn5, active compounds read low): 1.01
normalized growth (locus YDR388W, active compounds read low): 0.972
normalized growth (locus YDR392W, strain spt3, active compounds read low): 0.477 (active)
normalized growth (locus YDR502C, strain sam2, active compounds read low): 0.956
normalized growth (locus YEL003W, strain gim4, active compounds read low): 0.971
normalized growth (locus YEL037C, strain rad23, active compounds read low): 0.986
normalized growth (locus YEL061C, strain CIN8 (second series), active compounds read low): 1
normalized growth (locus YEL061C, strain CIN8, active compounds read low): 0.996
normalized growth (locus YER015W, strain faa2, active compounds read low): 0.96
normalized growth (locus YER016W, strain bim1, active compounds read low): 0.974
normalized growth (locus YER110C, active compounds read low): 0.972
normalized growth (locus YER111C, strain swi4, active compounds read low): 1.02
normalized growth (locus YER155C, strain BEM2 (second series), active compounds read low): 0.897
normalized growth (locus YER155C, strain BEM2, active compounds read low): 0.988
normalized growth (locus YER167W, strain BCK2, active compounds read low): 0.99
normalized growth (locus YFR010W, strain ubp6, active compounds read low): 1.01
normalized growth (locus YGL078C, strain dbp3, active compounds read low): 0.99
normalized growth (locus YGL086W, strain mad1, active compounds read low): 0.976
normalized growth (locus YGL167C, strain pmr1, active compounds read low): 0.963
normalized growth (locus YGL173C, strain kem1, active compounds read low): 0.98
normalized growth (locus YGL227W, strain vid30, active compounds read low): 1
normalized growth (locus YGL240W, strain doc1, active compounds read low): 0.941
normalized growth (locus YGL248W, strain PDE1, active compounds read low): 0.985
normalized growth (locus YGL253W, strain hxk2, active compounds read low): 0.936
normalized growth (locus YGR078C, strain PAC10, active compounds read low): 0.962
normalized growth (locus YGR135W, strain pre9, active compounds read low): 0.931
normalized growth (locus YGR229C, strain SMI1, active compounds read low): 0.921
normalized growth (locus YGR252W, strain gcn5, active compounds read low): 0.903
normalized growth (locus YHR013C, strain ard1, active compounds read low): 0.962
normalized growth (locus YHR027C, strain rpn1, active compounds read low): 0.999
normalized growth (locus YHR030C, strain SLT2, active compounds read low): 0.993 and 0.954
normalized growth (locus YHR079C, strain IRE1 (second series), active compounds read low): 0.976
normalized growth (locus YHR079C, strain IRE1, active compounds read low): 0.948
normalized growth (locus YHR094C, strain hxt1, active compounds read low): 0.994
normalized growth (locus YHR129C, strain ARP1, active compounds read low): 0.989
normalized growth (locus YHR142W, strain chs7, active compounds read low): 0.882
normalized growth (locus YHR200W, strain rpn10, active compounds read low): 0.981
normalized growth (locus YIL066C, strain RNR3, active compounds read low): 0.982
normalized growth (locus YIL073C, strain SPO22, active compounds read low): 0.978
normalized growth (locus YIL125W, strain kgd1, active compounds read low): 0.997
normalized growth (locus YIR030C, strain dcg1, active compounds read low): 0.975
normalized growth (locus YJL092W, strain hpr5, active compounds read low): 0.994
normalized growth (locus YJL095W, strain BCK1 (second series), active compounds read low): 0.97
normalized growth (locus YJL095W, strain BCK1, active compounds read low): 0.915 and 0.957
normalized growth (locus YJL115W, strain asf1, active compounds read low): 1
normalized growth (locus YJL129C, strain trk1, active compounds read low): 0.97
normalized growth (locus YJL134W, strain LCB3, active compounds read low): 0.991
normalized growth (locus YJL154C, strain vps35, active compounds read low): 0.993
normalized growth (locus YJL164C, strain tpk1, active compounds read low): 0.946
normalized growth (locus YJL166W, strain qcr8, active compounds read low): 0.931
normalized growth (locus YJL168C, strain set2, active compounds read low): 0.976
normalized growth (locus YJL187C, strain SWE1 (second series), active compounds read low): 0.977
normalized growth (locus YJL187C, strain SWE1, active compounds read low): 0.971
normalized growth (locus YJR043C, strain POL32, active compounds read low): 1.01
normalized growth (locus YJR066W, strain TOR1, active compounds read low): 0.95
